# Results: PubChem BioAssay (Tox21)
# Unmarked numbers belong to inactive results. Results filed as inconclusive are left out. A call without a number means that no potency is given here. Calls of active or inactive are those of the source. Unless noted, calls come from the whole dose curve.
# Tests used:
# [1] = Nuclear factor erythroid 2-related factor 2/antioxidant responsive element (Nrf2/ARE) small molecule agonists: qHTS cell viability counter screen in human keratinocytes (AID 1919968; active = well fitted curve in the direction sought with a large enough effect in the repeat runs; an effect the other way counts as inactive or inconclusive; note: nearly all actives have a fitted effect of over 55% in size)
# In short: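 HaCaT ARE reporter line, 1,500 cells/well; 5 h settle, 37 C/5% CO2; cpd in DMSO pinned; 23 h exposure; CellTiter-Fluor, 1 h; fluorescence.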
# [2] = Nuclear factor erythroid 2-related factor 2/antioxidant responsive element (Nrf2/ARE) small molecule agonists: luciferase reporter gene qHTS assay in human keratinocytes (AID 1919969); note: nearly all actives have a fitted effect of over 35% in size
# [3] = biological target: Gonadotropin-releasing hormone receptor (Homo sapiens) (UniProt P30968); experiment: Human gonadotropin-releasing hormone receptor (GnRHR) small molecule agonists, calcium flux assay in GnRHR-HEK293 cells (AID 1920063); note: nearly all actives have a fitted effect of over 35% in size
# Chain of Gonadotropin-releasing hormone receptor (Homo sapiens) (P30968 whole entry, looked up): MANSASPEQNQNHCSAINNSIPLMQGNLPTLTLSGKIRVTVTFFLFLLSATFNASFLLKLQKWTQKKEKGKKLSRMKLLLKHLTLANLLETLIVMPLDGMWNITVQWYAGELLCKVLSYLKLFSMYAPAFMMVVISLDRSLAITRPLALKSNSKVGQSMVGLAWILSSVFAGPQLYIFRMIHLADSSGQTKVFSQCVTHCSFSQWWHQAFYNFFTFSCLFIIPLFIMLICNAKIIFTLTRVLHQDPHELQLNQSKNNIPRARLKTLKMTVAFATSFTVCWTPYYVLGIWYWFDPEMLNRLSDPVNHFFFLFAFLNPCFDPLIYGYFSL
# In short: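 GnRHR-HEK293, 1500 cells/well, 18 h 37 C/5% CO2; Ca dye 1 h 37 C; cpd pinned (DMSO), agonist mode; kinetic FL 480/540, 3 min, 1 s reads; 15 conc, n=3.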
# [4] = biological target: KiSS-1 receptor (Homo sapiens) (UniProt Q969F8); experiment: Human kisspeptin (KISS1R) small molecule agonists, calcium flux assay in KISS1R-HEK293 cells (AID 1920064; active = well fitted curve in the direction sought with a large enough effect in the repeat runs; an effect the other way counts as inactive or inconclusive)
# Chain of KiSS-1 receptor (Homo sapiens) (Q969F8 whole entry, looked up): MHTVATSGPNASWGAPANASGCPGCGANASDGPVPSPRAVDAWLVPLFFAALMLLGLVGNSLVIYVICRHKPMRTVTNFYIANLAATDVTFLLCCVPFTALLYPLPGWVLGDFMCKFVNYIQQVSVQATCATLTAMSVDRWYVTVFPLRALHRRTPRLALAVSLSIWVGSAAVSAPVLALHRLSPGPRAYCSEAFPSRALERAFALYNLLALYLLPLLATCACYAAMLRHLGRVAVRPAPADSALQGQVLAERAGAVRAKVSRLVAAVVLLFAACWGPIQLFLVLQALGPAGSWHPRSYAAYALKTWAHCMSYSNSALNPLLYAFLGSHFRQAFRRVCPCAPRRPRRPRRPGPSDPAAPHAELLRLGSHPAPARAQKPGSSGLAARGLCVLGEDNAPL
# In short: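 Stable human KISS1R HEK293 line; 18 h plating, 37 C/5% CO2; calcium dye 1 h 37 C; compound pin transfer; kinetic fluorescence Ex/Em 480/540, 3 min.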
# [5] = G protein-coupled receptor (GPCR) small molecule agonists, calcium flux assay: HEK293 wild type cell line counter screen (AID 1920065)
# In short: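 Kinetic fluorescence at Ex/Em 480/540, recorded every second over 3 min, served as the read-out after compound addition. Each compound was tested at 15 concentrations in triplicate on cells pre-loaded with calcium dye for 1 h.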
# [6] = p53 small molecule agonists, cell-based qHTS assay with rat liver microsomes (AID 1963578)
# In short: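 p53RE-bla cells were exposed to compounds together with rat liver microsomes (0.5 mg/mL final) and NADPH (0.5 mg/mL final) for 16 h at 37 C, then read by LiveBLAzer beta-lactamase fluorescence after 2 h at room temperature.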
# [7] = p53 small molecule agonists, cell-based qHTS assay with human liver microsomes: qHTS cell viability counter screen (AID 1963579); note: nearly all actives have a fitted effect of over 45% in size
# In short: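 p53RE-bla cells (4,000/well) were pre-incubated 5 h at 37 C, then given compounds in DMSO plus human liver microsomes (0.5 mg/mL final) and NADPH (0.5 mg/mL final) for 16 h at 37 C. Viability was read by CellTiter-Glo luminescence.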
# [8] = p53 small molecule agonists, cell-based qHTS assay with rat liver microsomes: qHTS cell viability counter screen (AID 1963580); note: nearly all actives have a fitted effect of over 45% in size
# In short: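 Viability is assessed in parallel with the p53 reporter read: HCT-116 p53RE-bla cells receive compounds plus rat microsomes and NADPH (0.5 mg/mL final apiece), incubate 16 h at 37 C, and then CellTiter-Glo luminescence is recorded.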
# [9] = p53 small molecule agonists, cell-based qHTS assay: qHTS cell viability counter screen (AID 1963581); note: nearly all actives have a fitted effect of over 45% in size
# In short: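 HCT-116 p53RE-bla cells, 4,000/well, plated 5 h before compound pin transfer; 16 h at 37 C; bla substrate 2 h RT; then CellTiter-Glo, 30 min RT, luminescence.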
# [10] = p53 small molecule agonists, cell-based qHTS assay (AID 1963582; active = well fitted activation curve with a large enough effect in the signal ratio in the repeat runs, not every such curve was filed as active; the % refers to the signal ratio)
# In short: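 Reporter line: p53RE-bla. Pre-incubation 5 h, 37 C, 5% CO2; compound (DMSO, pin tool) 16 h, 37 C; B/G FRET substrate 2 h RT; fluorescence intensity read.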
# [11] = biological target: 5-hydroxytryptamine receptor 2A (Homo sapiens) (UniProt P28223); experiment: 5-hydroxytryptamine receptor 2A (HTR2A) small molecule agonists, cell-based qHTS assay (AID 1963587); note: nearly all actives have a fitted effect of over 30% in size
# Chain of 5-hydroxytryptamine receptor 2A (Homo sapiens) (P28223 whole entry, looked up): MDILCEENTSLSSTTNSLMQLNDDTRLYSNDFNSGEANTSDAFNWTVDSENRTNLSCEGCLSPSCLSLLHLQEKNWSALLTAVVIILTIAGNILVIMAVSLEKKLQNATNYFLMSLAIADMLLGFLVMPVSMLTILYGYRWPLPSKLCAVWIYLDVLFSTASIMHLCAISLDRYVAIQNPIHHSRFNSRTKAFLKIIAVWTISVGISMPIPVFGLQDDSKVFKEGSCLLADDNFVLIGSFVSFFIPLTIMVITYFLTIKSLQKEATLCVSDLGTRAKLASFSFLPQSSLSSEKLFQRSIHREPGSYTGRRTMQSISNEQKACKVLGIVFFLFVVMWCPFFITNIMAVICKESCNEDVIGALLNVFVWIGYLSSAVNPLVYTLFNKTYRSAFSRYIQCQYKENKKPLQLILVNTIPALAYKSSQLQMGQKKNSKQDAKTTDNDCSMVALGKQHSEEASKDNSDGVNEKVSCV
# In short: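 CHO cells stably expressing human HTR2A, plated 18 h, loaded with calcium dye 1 h at 37 C. Agonist mode: compounds added and intracellular calcium fluorescence recorded kinetically for 2 min at 1 sec intervals.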
# [12] = biological target: Muscarinic acetylcholine receptor M1 (Homo sapiens) (UniProt P11229); experiment: Cholinergic receptor muscarinic 1 (CHRM1) small molecule antagonists, cell-based qHTS assay (AID 1963588); note: nearly all actives have a fitted effect of over 40% in size; note: potency is the fitted concentration of half-maximal effect
# Chain of Muscarinic acetylcholine receptor M1 (Homo sapiens) (P11229 whole entry, looked up): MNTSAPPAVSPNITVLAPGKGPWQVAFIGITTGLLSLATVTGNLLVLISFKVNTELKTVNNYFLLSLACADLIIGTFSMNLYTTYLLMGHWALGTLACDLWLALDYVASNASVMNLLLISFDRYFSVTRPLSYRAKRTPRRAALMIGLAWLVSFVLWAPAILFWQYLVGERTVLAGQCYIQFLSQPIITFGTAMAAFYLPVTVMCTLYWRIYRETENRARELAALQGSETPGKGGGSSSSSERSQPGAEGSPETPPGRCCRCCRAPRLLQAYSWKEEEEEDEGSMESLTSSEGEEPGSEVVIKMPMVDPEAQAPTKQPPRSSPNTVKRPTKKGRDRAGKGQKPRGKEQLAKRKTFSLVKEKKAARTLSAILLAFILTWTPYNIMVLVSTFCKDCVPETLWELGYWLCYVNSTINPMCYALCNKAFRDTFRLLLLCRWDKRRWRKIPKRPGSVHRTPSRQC
# In short: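 CHRM1-CHO calcium-flux assay, antagonist mode. Cells were seeded 18 h, dye-loaded 1 h at 37 C and given compound for 5 min at RT, then acetylcholine was added at 50nM. FDSS fluorescence was read 3 min; 15 concentrations, three runs.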
# [13] = biological target: Muscarinic acetylcholine receptor M1 (Homo sapiens) (UniProt P11229); experiment: Cholinergic receptor muscarinic 1 (CHRM1) small molecule agonists, cell-based qHTS assay (AID 1963589); note: nearly all actives have a fitted effect of over 35% in size
# In short: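 Human M1 in stable CHO line; 18 h plating, 1 h dye load 37 C; cpd added (agonist mode); Ca2+ fluorescence kinetic read, 1 s intervals; 15 conc, 3 runs.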
# [14] = cAMP Responsive Elements (CRE) small molecule agonists, cell-based qHTS assay (AID 1963590)
# In short: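 HEK 293T CRE-bla, 2,000 cells/well, 18 h preincubation 37 C/5% CO2; cpds (DMSO) pinned, 3 h; LiveBLAzer B/G FRET substrate, 2 h RT.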
# [15] = cAMP Responsive Elements (CRE) small molecule antagonists, cell-based qHTS assay (AID 1963591; active = well fitted inhibition curve with a large enough effect in the signal ratio in the repeat runs, not every such curve was filed as active; the % refers to the signal ratio)
# In short: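 Beta-lactamase reporter read by FRET substrate (LiveBLAzer B/G) after 2 h at room temperature. CRE-bla HEK293T cells had received compound plus 0.25 uM (final) NKH477 for 3 h at 37 °C.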
# [16] = biological target: D(2) dopamine receptor (Homo sapiens) (UniProt P14416); experiment: Dopamine D2 receptor (DRD2) small molecule agonists, cell-based qHTS assay (AID 1963594); note: nearly all actives have a fitted effect of over 35% in size
# Chain of D(2) dopamine receptor (Homo sapiens) (P14416 whole entry, looked up): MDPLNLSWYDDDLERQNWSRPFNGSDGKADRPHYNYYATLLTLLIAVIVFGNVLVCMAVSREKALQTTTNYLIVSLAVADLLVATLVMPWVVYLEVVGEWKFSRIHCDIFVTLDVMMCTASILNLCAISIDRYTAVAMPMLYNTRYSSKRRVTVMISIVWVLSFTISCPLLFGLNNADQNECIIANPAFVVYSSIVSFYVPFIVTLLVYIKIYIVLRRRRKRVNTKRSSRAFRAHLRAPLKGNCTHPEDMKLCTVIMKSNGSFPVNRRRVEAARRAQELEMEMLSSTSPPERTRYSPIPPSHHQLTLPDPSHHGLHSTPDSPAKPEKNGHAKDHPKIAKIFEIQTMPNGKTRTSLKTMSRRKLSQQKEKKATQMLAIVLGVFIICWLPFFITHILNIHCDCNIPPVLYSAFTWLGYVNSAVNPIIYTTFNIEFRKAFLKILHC
# In short: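 HEK293 cells stably expressing human DRD2, pre-treated with PDE inhibitor Ro20-1724 (0.1 mM final) and compound 10 min at room temperature, then stimulated with NKH477 (200nM […]) for 30 min. cAMP read by HTRF (665/620 nm).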
# [17] = biological target: D(2) dopamine receptor (Homo sapiens) (UniProt P14416); experiment: Dopamine D2 receptor (DRD2) small molecule antagonists, cell-based qHTS assay (AID 1963595; active = well fitted inhibition curve with a large enough effect in the signal ratio in the repeat runs, with a control signal flat; the % refers to the signal ratio)
# In short: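 Human DRD2 antagonist qHTS measuring cAMP by HTRF. The cells are exposed to compound for 10 min, then to NKH477 (200 nM) and quinpirole (12 nM) for 30 min at RT, with Ro20-1724 (0.1 mM) present throughout.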
# [18] = biological target: 5-hydroxytryptamine receptor 2A (Homo sapiens) (UniProt P28223); experiment: 5-hydroxytryptamine receptor 2A (HTR2A) small molecule antagonists, cell-based qHTS assay (AID 1963586); note: nearly all actives have a fitted effect of over 45% in size
# In short: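 Antagonist-mode intracellular calcium assay: DOI (4 nM) added after 5 min compound pre-incubation at room temperature to dye-loaded HTR2A-CHO cells. Fluorescence followed for 3 min, sampled every second.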
# [19] = biological target: Beta-2 adrenergic receptor (Homo sapiens) (UniProt P07550); experiment: Adrenergic beta2 receptor (ADRB2) small molecule antagonists, cell-based qHTS assay (AID 1963592); note: series mostly up to about 92 µM; nearly all actives have a fitted effect of over 50% in size
# Chain of Beta-2 adrenergic receptor (Homo sapiens) (P07550 whole entry, looked up): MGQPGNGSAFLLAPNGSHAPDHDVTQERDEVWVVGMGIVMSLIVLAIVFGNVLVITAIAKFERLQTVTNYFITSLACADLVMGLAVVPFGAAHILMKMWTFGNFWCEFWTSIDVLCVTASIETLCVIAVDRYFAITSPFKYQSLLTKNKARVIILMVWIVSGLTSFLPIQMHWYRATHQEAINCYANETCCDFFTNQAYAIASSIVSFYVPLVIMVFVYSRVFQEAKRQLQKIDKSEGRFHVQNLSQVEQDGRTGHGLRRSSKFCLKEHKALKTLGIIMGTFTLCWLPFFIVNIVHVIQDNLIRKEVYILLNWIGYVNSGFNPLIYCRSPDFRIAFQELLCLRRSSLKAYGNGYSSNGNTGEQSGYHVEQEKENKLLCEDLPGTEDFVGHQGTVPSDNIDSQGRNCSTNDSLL
# In short: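 Cells (CHO, stable ADRB2 overexpression) incubated 18-20hr at 37C; compounds added from DMSO; agonist mix (1nM isoproterenol, 100uM IBMX, 25uM Ro-20-1724) added; 0.5hr RT; d2-cAMP and anti-cAMP-cryptate added; 1hr RT; 665/615 nm read.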
compound,measurement,setting,value
FC(F)(F)c1ccc(Cl)cc1Cl,Potency,[1],inactive
same,Potency,[2],inactive
same,Potency,[3],inactive
same,outcome,[4],inactive
same,outcome,[5],inactive
same,Potency,[6],inactive
same,Potency,[7],inactive
same,Potency,[8],inactive
same,Potency,[9],inactive
same,Potency,[10],inactive
same,Potency,[11],inactive
same,Potency,[12],inactive
same,Potency,[13],inactive
same,Potency,[14],inactive
same,Potency,[15],inactive
same,Potency,[16],inactive
same,Potency,[17],inactive
CN1CCN(c2c(F)cc3c(=O)c(C(=O)O)cn4c3c2OCN4C)CC1,"activity change, negative = cytotoxicity",[1],9.2% [at 19 µM]
same,"activity, positive = activation",[2],-3.8% [at 19 µM]
same,activity change,[3],"0.0141% [at 11.8 µM, hits give high values]"
same,activation,[4],-1.38% [at 15.8 µM]
same,activation,[5],-0.0119% [at 11.8 µM]
same,activation,[6],-0.432% [at 13.6 µM]
same,"activity change, negative = cytotoxicity",[7],-4.82% [at 13.5 µM]
same,"activity change, negative = cytotoxicity",[8],-2.46% [at 13.5 µM]
same,"activity change, negative = cytotoxicity",[9],0.627% [at 13.5 µM]
same,"activity, negative = inhibition",[18],-5.02% [at 12.7 µM]
same,activation,[11],-1.68% [at 15.9 µM]
same,"activity, negative = inhibition",[12],-0.388% [at 12.6 µM]
same,activation,[13],-0.139% [at 15.8 µM]
same,"activity change, negative = inhibition",[15],-9.33% [at 18.9 µM]
same,"activity change, negative = inhibition",[19],2.14% [at 19 µM]
same,activation,[16],11.6% [at 19 µM]
O=C(O)CNC(=O)c1ccc([N+](=O)[O-])cc1,Potency,[1],inactive
same,Potency,[2],inactive
same,Potency,[3],inactive
same,outcome,[4],inactive
same,outcome,[5],inactive
same,Potency,[6],inactive
same,Potency,[7],inactive
same,Potency,[8],inactive
same,Potency,[9],inactive
same,Potency,[10],inactive
same,Potency,[18],inactive
same,Potency,[11],inactive
same,Potency,[12],inactive
same,Potency,[13],inactive
same,Potency,[14],inactive
same,Potency,[19],inactive
same,Potency,[16],inactive
same,Potency,[17],inactive
C/C=C/C(=O)OCC(C)C,Potency,[1],inactive
same,Potency,[2],inactive
same,Potency,[3],inactive
same,outcome,[4],inactive
same,outcome,[5],inactive
same,Potency,[6],inactive
same,Potency,[7],inactive
same,Potency,[8],inactive
same,Potency,[9],inactive
same,Potency,[18],inactive
same,Potency,[11],inactive
same,Potency,[13],inactive
same,Potency,[14],inactive
same,Potency,[15],inactive
same,Potency,[16],inactive
same,Potency,[17],inactive
CCn1ccnc1CC1COc2ccccc2O1 (stereo unspecified),Potency,[1],inactive
same,Potency,[2],inactive
same,Potency,[3],inactive
same,outcome,[4],inactive
same,outcome,[5],inactive
same,Potency,[6],inactive
same,Potency,[7],inactive
same,Potency,[8],inactive
same,Potency,[9],inactive
same,Potency,[10],inactive
same,Potency,[18],inactive
same,Potency,[11],inactive
same,Potency,[12],inactive
same,Potency,[13],inactive
same,Potency,[14],inactive
same,Potency,[15],inactive
same,Potency,[19],inactive
same,Potency,[17],inactive
COC(=O)C1=C(C)NC(C)=C(C(=O)OC(C)(C)CN(C)CCC(c2ccccc2)c2ccccc2)C1c1cccc([N+](=O)[O-])c1 (stereo unspecified),Potency,[1],inactive
same,Potency,[2],inactive
same,Potency,[3],inactive
same,outcome,[4],inactive
same,outcome,[5],inactive
same,Potency,[6],inactive
same,Potency,[7],inactive
same,Potency,[8],inactive
same,Potency,[9],inactive
same,Potency,[10],inactive
same,Potency,[18],inactive
same,Potency,[11],inactive
same,Potency,[12],6.5 µM (active)
same,Potency,[13],inactive
same,Potency,[15],inactive
same,Potency,[19],inactive
same,Potency,[16],inactive
same,Potency,[17],inactive
CC(=O)OCC(=O)[C@@]1(O)CC[C@H]2[C@@H]3CCC4=CC(=O)C=C[C@]4(C)[C@@]3(F)[C@@H](O)C[C@@]21C,Potency,[1],inactive
same,Potency,[2],inactive
same,Potency,[3],inactive
same,outcome,[4],inactive
same,outcome,[5],inactive
same,Potency,[6],inactive
same,Potency,[7],inactive
same,Potency,[8],inactive
same,Potency,[9],inactive
same,Potency,[18],inactive
same,Potency,[11],inactive
same,Potency,[12],inactive
same,Potency,[13],inactive
same,Potency,[14],inactive
same,Potency,[15],inactive
same,Potency,[19],inactive
same,Potency,[16],inactive
same,Potency,[17],inactive
